# Unmarked numbers belong to inactive results.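 How the source made its calls: active means compounds cutting enzyme signal by half at 10000 nM or lower, the printed EC50; inactive means the rest.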
# Assay: fluorescent interference in IDE FRET1 assay, late-stage follow-up, artefact control for IDE activator project, biochemical, fluorogenic FRET1 peptide substrate (AID 624035)
# Conditions: recombinant IDE, FRET1 substrate fluorescence, artifact counterscreen
row,Structure (SMILES),EC50 [µM]
1,CCCCN(C)C1=CC2=CC(=C(C#N)C#N)CCC2CC1 (stereo not drawn),> 10
2,CCN1CCN(C2=CC3=CC(=C(C#N)C#N)CCC3CC2)CC1 (stereo not drawn),> 10
3,O=c1ccc2c(-c3ccccc3)c3ccc(O)cc3oc-2c1,> 10
4,CN(C)/C=C1\C=C2C(=O)c3ccccc3N2C1=O,> 10
5,CCN(CC)C1=CC2=CC(=C(C#N)C#N)CCC2CC1 (stereo not drawn),> 10
6,N#CC(C#N)=C1C=C2C=C(N3CCOCC3)CCC2CC1 (stereo not drawn),> 10
7,N#CC(C#N)=C1C=C2C=C(N3CCCCCC3)CCC2CC1 (stereo not drawn),> 10
8,C/C(CC(=O)Nc1ccc(N(C)C)cc1)=N\NC(=O)c1ccncc1,> 10

# Source: PubChem BioAssay AID624035 (The Scripps Research Institute Molecular Screening Center, 2012)
